In PubChem BioAssay (Tox21):
A number with no mark means an inactive call. Activity calls are given as the source filed them. Unless noted, calls come from the whole dose curve.

Target: Gonadotropin-releasing hormone receptor (Homo sapiens) (UniProt P30968)
Assay: Human gonadotropin-releasing hormone receptor (GnRHR) small molecule agonists, calcium flux assay in GnRHR-HEK293 cells (AID 1920063); note: nearly all actives have a fitted effect of over 35% in size
Conditions: calcium flux fluorescence, agonist mode; series mostly up to 57.6 µM; activity change: at the top concentration
Method in brief: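 We seeded human GnRHR-expressing HEK293 cells for 18 hours, loaded them with calcium dye for an hour at 37 C, added test compounds, and recorded fluorescence intensity kinetically for three minutes.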
% is set by controls: 0 for no effect and ±100 for the full control effect.

Chain of Gonadotropin-releasing hormone receptor (Homo sapiens) (P30968 whole entry, looked up): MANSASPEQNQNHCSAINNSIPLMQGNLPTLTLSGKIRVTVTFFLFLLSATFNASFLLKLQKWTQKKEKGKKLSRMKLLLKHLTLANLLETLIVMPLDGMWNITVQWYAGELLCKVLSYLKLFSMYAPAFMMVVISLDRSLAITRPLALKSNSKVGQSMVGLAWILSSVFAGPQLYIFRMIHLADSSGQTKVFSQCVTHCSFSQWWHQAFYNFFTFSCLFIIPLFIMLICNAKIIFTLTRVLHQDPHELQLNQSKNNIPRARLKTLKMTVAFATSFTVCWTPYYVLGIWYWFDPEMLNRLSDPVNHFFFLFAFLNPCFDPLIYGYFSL

Row | Structure (SMILES) | activity change | Potency
1 | CN(C)C(=O)Oc1ccc[n+](C)c1 | 0.0351% [at 26.4 µM, active compounds read high] | 
2 | O=c1[nH]c(=O)c2cn[nH]c2[nH]1 | 0.0026% | 
3 | CN(CC1(C)CCCO1)S(=O)(=O)c1ccc(Cl)c(S(N)(=O)=O)c1 (stereo not drawn) | 4.08% [at 26.4 µM, active compounds read high] | 
4 | CC(C)(Oc1ccc(CCNC(=O)c2ccc(Cl)cc2)cc1)C(=O)O |  | inactive

Target: KiSS-1 receptor (Homo sapiens) (UniProt Q969F8)
Sequence (Q969F8 whole entry, looked up): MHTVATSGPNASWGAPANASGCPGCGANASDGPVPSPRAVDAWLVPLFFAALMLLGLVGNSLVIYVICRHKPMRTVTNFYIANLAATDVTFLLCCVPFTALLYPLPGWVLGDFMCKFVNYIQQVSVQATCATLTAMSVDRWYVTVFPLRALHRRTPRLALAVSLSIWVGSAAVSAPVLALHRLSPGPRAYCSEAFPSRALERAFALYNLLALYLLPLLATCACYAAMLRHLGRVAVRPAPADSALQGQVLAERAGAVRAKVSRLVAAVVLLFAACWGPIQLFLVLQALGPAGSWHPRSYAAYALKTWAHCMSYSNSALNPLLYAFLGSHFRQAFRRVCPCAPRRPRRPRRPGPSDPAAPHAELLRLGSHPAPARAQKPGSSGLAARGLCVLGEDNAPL
Assay: Human kisspeptin (KISS1R) small molecule agonists, calcium flux assay in KISS1R-HEK293 cells (AID 1920064; active = well fitted activation curve with a large enough effect in the repeat runs)
Conditions: KISS1R-HEK293, calcium flux fluorescence, agonist; series mostly up to 76.8 µM; activation: at the top concentration
Method in brief: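 Kinetic calcium assay, 1 s sampling over 3 min at Ex/Em 480/540, in HEK293 cells engineered with human KISS1R; compounds delivered in DMSO after 1 h dye loading.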

Row | Structure (SMILES) | Potency | activation
5 | CCN(CC)c1ccc2c(C)cc(=O)oc2c1 | inactive | 
6 | CC(C)=CCC/C(C)=C/C#N |  | 0.0493%
7 | C1CSCCS1 |  | -1.04%
8 | CCCCCCCCS(=O)(=O)Cl |  | 0.0492%
9 | NNc1nncc2ccccc12 | inactive | 
10 | Cc1ccc2oc(=O)ccc2c1 | inactive | 
11 | CCC(=O)O[C@@H]1C[C@H]2CC[C@]1(C)C2(C)C |  | -0.37%
12 | OCc1ccccc1 | inactive | 
13 | CCCCC(CC)COCC1CO1 (stereo not drawn) | inactive | 
14 | CC(C)NCC(O)COc1cccc2ccccc12 (stereo not drawn) | inactive | 
15 | COCCCOc1ccnc(CS(=O)c2nc3ccccc3[nH]2)c1C (stereo not drawn) | inactive | 
16 | OC[C@H]1O[C@@H]2O[C@H]3[C@H](O)[C@@H](O)[C@@H](O[C@H]4[C@H](O)[C@@H](O)[C@@H](O[C@H]5[C@H](O)[C@@H](O)[C@@H](O[C@H]6[C@H](O)[C@@H](O)[C@@H](O[C@H]7[C@H](O)[C@@H](O)[C@@H](O[C@H]8[C@H](O)[C@@H](O)[C@@H](O[C@H]1[C@H](O)[C@H]2O)O[C@@H]8CO)O[C@@H]7CO)O[C@@H]6CO)O[C@@H]5CO)O[C@@H]4CO)O[C@@H]3CO | inactive | 
17 | NC(=O)c1ccccc1Cl |  | -2.11%
18 | CC(=O)Nc1ncc([N+](=O)[O-])s1 |  | -1.07% [at 35.3 µM]
19 | CC(C)(C)NC(N)=O |  | 1.55%
20 | CC(=O)[C@H]1CC[C@H]2[C@@H]3CCC4=CC(=O)CC[C@]4(C)[C@H]3CC[C@]12C | inactive | 
21 | NC(=O)CCCCC(N)=O |  | -1.92%

Row | Structure (SMILES) | Potency | activation
22 | Nc1ccc(N)c(Cl)c1 |  | -8.89%
23 | CCCCCCCCOCCC#N |  | 2.09%
24 | O=C(O)c1ccccc1OP(=O)(O)O |  | -0.954% [at 35.3 µM]
25 | CCOC(=O)C(C)Oc1ccc(Oc2cnc3cc(Cl)ccc3n2)cc1 (stereo not drawn) | inactive | 
26 | CCOC(=O)CN1CCCC1=O |  | -0.904% [at 35.3 µM]
27 | COS(C)(=O)=O | inactive | 
28 | BrC1CCC(Br)C(Br)CCC(Br)C(Br)CCC1Br (stereo not drawn) | inactive | 
29 | O=C(O)c1cc(=O)c2c(OCC(O)COc3cccc4oc(C(=O)O)cc(=O)c34)cccc2o1 | inactive | 
30 | CC(=O)CC(C)(C)C1CCCCC1 |  | 0.0515%
31 | C=CC(=O)NC(C)C |  | -0.77%
32 | O=S(=O)(O)c1cccc2ccccc12 |  | 2.97%
33 | CC(C)CCCCCCc1ccc(O)cc1 | inactive | 
34 | CN(C)C(=O)Oc1ccc[n+](C)c1 |  | -0.802% [at 35.3 µM]
35 | O=c1[nH]c(=O)c2cn[nH]c2[nH]1 |  | -2.44%
36 | CN(CC1(C)CCCO1)S(=O)(=O)c1ccc(Cl)c(S(N)(=O)=O)c1 (stereo not drawn) |  | -0.5% [at 35.3 µM]
37 | CC(C)(Oc1ccc(CCNC(=O)c2ccc(Cl)cc2)cc1)C(=O)O | inactive | 

Tested on: not listed separately
Assay: G protein-coupled receptor (GPCR) small molecule agonists, calcium flux assay: HEK293 wild type cell line counter screen (AID 1920065)
Conditions: HEK293 WT calcium flux, fluorescence, agonist mode; series mostly up to 57.6 µM; activation: at the top concentration
Method in brief: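 Calcium-sensitive dye, loaded 1 h at 37 C into cells cultured 18 h, reports compound-evoked calcium release as fluorescence (Ex/Em 480/540), measured over 3 min. Agonist mode; 15-point titrations, triplicate.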

Row | Structure (SMILES) | Potency | activation
38 | CCN(CC)c1ccc2c(C)cc(=O)oc2c1 | inactive | 
39 | C/C=C/C(=O)C1=C(C)C=CCC1(C)C |  | 0.386%
40 | CC(C)=CCC/C(C)=C/C#N |  | 0.356%
41 | C1CSCCS1 |  | 1.5%
42 | CCCCCCCCS(=O)(=O)Cl |  | -0.173%
43 | O=C1CC2CC1C1CCCC21 (stereo not drawn) |  | -0.0487%
44 | NNc1nncc2ccccc12 | inactive | 
45 | CCC(=O)O[C@@H]1C[C@H]2CC[C@]1(C)C2(C)C |  | 0.416%
46 | OCc1ccccc1 | inactive | 
47 | CC1(C)C(C=C(Cl)Cl)C1C(=O)OCc1cccc(Oc2ccccc2)c1 (stereo not drawn) | inactive | 
48 | CCCCC(CC)COCC1CO1 (stereo not drawn) | inactive | 
49 | CC(C)NCC(O)COc1cccc2ccccc12 (stereo not drawn) | inactive | 
50 | CC(C)c1ccc(C=O)cc1 |  | -1.07%
51 | OCCC(F)(F)C(F)(F)C(F)(F)C(F)(F)C(F)(F)C(F)(F)F |  | 0.338%
52 | COCCCOc1ccnc(CS(=O)c2nc3ccccc3[nH]2)c1C (stereo not drawn) | inactive | 
53 | OC[C@H]1O[C@@H]2O[C@H]3[C@H](O)[C@@H](O)[C@@H](O[C@H]4[C@H](O)[C@@H](O)[C@@H](O[C@H]5[C@H](O)[C@@H](O)[C@@H](O[C@H]6[C@H](O)[C@@H](O)[C@@H](O[C@H]7[C@H](O)[C@@H](O)[C@@H](O[C@H]8[C@H](O)[C@@H](O)[C@@H](O[C@H]1[C@H](O)[C@H]2O)O[C@@H]8CO)O[C@@H]7CO)O[C@@H]6CO)O[C@@H]5CO)O[C@@H]4CO)O[C@@H]3CO | inactive | 
54 | CC(C)(C)NC(N)=O |  | -1.43%
55 | CC(=O)[C@H]1CC[C@H]2[C@@H]3CCC4=CC(=O)CC[C@]4(C)[C@H]3CC[C@]12C | inactive | 

Row | Structure (SMILES) | Potency | activation
56 | NC(=O)CCCCC(N)=O |  | 0.899%
57 | Nc1ccc(N)c(Cl)c1 |  | -0.411%
58 | CS(=O)(=O)O |  | 1.39%
59 | CCCCCCCCOCCC#N |  | -0.63%
60 | O=C(O)c1ccccc1OP(=O)(O)O |  | -0.0883% [at 26.5 µM]
61 | CCOC(=O)C(C)Oc1ccc(Oc2cnc3cc(Cl)ccc3n2)cc1 (stereo not drawn) | inactive | 
62 | CCOC(=O)CN1CCCC1=O |  | -0.77% [at 26.5 µM]
63 | COS(C)(=O)=O | inactive | 
64 | CC(=O)O[C@H]1C[C@@H]2CC[C@@]1(C)C2(C)C |  | -0.15%
65 | BrC1CCC(Br)C(Br)CCC(Br)C(Br)CCC1Br (stereo not drawn) | inactive | 
66 | CC(=O)CC(C)(C)C1CCCCC1 |  | 0.666%
67 | C=CC(=O)NC(C)C |  | 0.503%
68 | O=S(=O)(O)c1cccc2ccccc12 |  | 0.102%
69 | CC(C)CCCCCCc1ccc(O)cc1 | inactive | 
70 | CN(C)C(=O)Oc1ccc[n+](C)c1 |  | -0.272% [at 26.5 µM]
71 | O=c1[nH]c(=O)c2cn[nH]c2[nH]1 |  | 0.042%
72 | CN(CC1(C)CCCO1)S(=O)(=O)c1ccc(Cl)c(S(N)(=O)=O)c1 (stereo not drawn) |  | 1.5% [at 26.5 µM]
73 | CC(C)(Oc1ccc(CCNC(=O)c2ccc(Cl)cc2)cc1)C(=O)O | inactive | 
